Assay [1] relates to TRPC4 beta (transient receptor potential cation channel C4), mouse. Nature of the assay: TRPC4 cation channel opening, retest – cell-based, Fluo4 calcium, HEK293 TRPC4beta/mu-opioid, duplicates, 10 µM, confirmation (AID 2426;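 active = fluorescence ratio normalized to control raised more than 50% in primary screen plus both repeat runs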;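 note: percent rise of integrated ratio over buffer wells lacking compound which define 0%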). The conditions noted are these: Fluo4 calcium fluorescence, at 10 µM; stronger effect = higher value.
Assay [2] deals with transient receptor potential cation channel C4 beta (TRPC4), mouse. Nature of the assay: TRPC4 cation channel opening, second retest – cell-based, second round, Fluo4, HEK293 TRPC4beta/mu-opioid, 1 µM, confirmation (AID 2461;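 active = primary screen active and over 50% activation in each of two duplicate runs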;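 for activation: 0% = wells without test compound as baseline of integrated fluorescence ratio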). To be noted: Fluo4 calcium fluorescence, at 1 µM; stronger effect = higher value.
For assay [3], the system named is TRPC4 (transient receptor potential cation channel C4 beta), mouse. Briefly: potentiation of DAMGO EC20 TRPC4 response – cell-based, second round, Fluo-4, HEK293 TRPC4beta/mu-opioid, 1 µM, confirmation (AID 2554;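 active = primary screen hit whose fluorescence ratio, in both repeats, exceeds the weak agonist control mean by 3 SD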). The conditions noted are these: DAMGO EC20, Fluo-4 calcium flux, at 1 µM; stronger effect = higher value. In general terms: Calcium assays in cells follow changes in intracellular calcium, usually with a dye or a luminescent sensor.

The test system of assay [4] is TRPC4 beta (transient receptor potential cation channel C4), mouse. Briefly: potentiation of DAMGO EC20 TRPC4 response – cell-based, Fluo-4, HEK293 TRPC4beta/mu-opioid, confirmation (AID 2555;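 active = primary screen hit whose calcium fluorescence ratio, in both repeats, exceeds the weak agonist control mean by 3 SD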). The conditions noted are these: DAMGO EC20, Fluo-4 calcium flux, at 10 µM; stronger effect = higher value.
The target in assay [5] is Short transient receptor potential channel 4 (Mus musculus) (UniProt Q9QUQ5). Nature of the assay: blockers of DAMGO-evoked TRPC4 calcium flux – cell-based, Fluo4, HEK293 TRPC4beta/mu-opioid, confirmation (AID 2636;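 active = calcium signal cut by more than 3 SD below the full-agonist control yet still positive, in both repeats and the earlier primary screen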). The conditions noted are these: at 10 µM; stronger effect = higher value.
Sequence of Short transient receptor potential channel 4 (Mus musculus) (Q9QUQ5 whole entry, looked up): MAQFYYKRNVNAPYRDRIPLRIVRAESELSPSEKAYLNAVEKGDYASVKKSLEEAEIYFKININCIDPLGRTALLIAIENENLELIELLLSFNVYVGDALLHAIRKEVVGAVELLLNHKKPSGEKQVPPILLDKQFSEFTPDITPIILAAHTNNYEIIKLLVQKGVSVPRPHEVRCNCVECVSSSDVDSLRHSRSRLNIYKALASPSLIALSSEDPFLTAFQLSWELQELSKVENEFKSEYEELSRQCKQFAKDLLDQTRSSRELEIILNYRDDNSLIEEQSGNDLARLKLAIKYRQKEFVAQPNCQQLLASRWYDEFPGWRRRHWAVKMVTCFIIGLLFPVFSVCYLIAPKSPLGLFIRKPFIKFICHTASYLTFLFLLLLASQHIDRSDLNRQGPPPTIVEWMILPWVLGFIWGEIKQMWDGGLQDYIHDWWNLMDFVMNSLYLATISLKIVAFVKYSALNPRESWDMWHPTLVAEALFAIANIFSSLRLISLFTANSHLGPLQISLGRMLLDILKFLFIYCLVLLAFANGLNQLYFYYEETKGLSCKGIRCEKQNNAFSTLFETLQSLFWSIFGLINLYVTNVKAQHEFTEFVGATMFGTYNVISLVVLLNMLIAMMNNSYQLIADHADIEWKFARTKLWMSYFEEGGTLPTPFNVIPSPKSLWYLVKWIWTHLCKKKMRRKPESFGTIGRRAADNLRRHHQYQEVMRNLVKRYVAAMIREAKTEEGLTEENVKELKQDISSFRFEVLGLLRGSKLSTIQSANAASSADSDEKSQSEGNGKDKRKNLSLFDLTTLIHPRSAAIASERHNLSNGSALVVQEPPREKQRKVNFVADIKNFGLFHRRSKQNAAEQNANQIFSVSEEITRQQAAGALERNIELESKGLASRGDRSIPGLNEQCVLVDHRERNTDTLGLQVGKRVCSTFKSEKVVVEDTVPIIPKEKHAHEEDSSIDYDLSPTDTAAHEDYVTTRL
For assay [6] the target is unchanged. Briefly: blockers of DAMGO-evoked TRPC4 calcium flux – cell-based, second round, Fluo4, HEK293 TRPC4beta/mu-opioid, 1 µM, confirmation (AID 2637;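 active = calcium signal ratio cut to more than 3 SD under the fully stimulated control mean yet still positive, in both repeats and the primary screen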). To be noted: at 1 µM; stronger effect = higher value.
Assay [7] shares this target. Nature of the assay: potentiation of DAMGO-evoked TRPC4 calcium signal – cell-based, HEK293 TRPC4/mu-opioid, Fluo-4 calcium, EC20 DAMGO, dose response (AID 434941;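 active = earlier screen potentiator hit that boosts the TRPC4 ion channel at some dose, with a dose response; inactive = no potentiation, no dose response, or not a prior hit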;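 note: calcium entry triggered by an EC20 dose of DAMGO at the co-expressed mu-opioid receptor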).
The target is the same in assay [8]. Nature of the assay: block of DAMGO-driven TRPC4 calcium entry – cell-based, HEK293 TRPC4/mu-opioid, Fluo-4 calcium, dose response (AID 434942).
In assay [9] the target is Short transient receptor potential channel 6 (Mus musculus) (UniProt Q61143). Briefly: TRPC6 blockade by TRPC4 inhibitor hits – cell-based, HEK293, membrane potential dye, duplicate, selectivity assay for TRPC4 inhibitor project, confirmation (AID 434948;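 active = active in primary screen and both duplicates, each dropping signal beyond three positive-control SD with fluorescence still positive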). To be noted: HEK293 TRPC6, membrane potential dye fluorescence, at 10 µM, stimulated with maximal-effect acetylcholine; stronger effect = higher value.
Sequence of Short transient receptor potential channel 6 (Mus musculus) (Q61143 whole entry, looked up): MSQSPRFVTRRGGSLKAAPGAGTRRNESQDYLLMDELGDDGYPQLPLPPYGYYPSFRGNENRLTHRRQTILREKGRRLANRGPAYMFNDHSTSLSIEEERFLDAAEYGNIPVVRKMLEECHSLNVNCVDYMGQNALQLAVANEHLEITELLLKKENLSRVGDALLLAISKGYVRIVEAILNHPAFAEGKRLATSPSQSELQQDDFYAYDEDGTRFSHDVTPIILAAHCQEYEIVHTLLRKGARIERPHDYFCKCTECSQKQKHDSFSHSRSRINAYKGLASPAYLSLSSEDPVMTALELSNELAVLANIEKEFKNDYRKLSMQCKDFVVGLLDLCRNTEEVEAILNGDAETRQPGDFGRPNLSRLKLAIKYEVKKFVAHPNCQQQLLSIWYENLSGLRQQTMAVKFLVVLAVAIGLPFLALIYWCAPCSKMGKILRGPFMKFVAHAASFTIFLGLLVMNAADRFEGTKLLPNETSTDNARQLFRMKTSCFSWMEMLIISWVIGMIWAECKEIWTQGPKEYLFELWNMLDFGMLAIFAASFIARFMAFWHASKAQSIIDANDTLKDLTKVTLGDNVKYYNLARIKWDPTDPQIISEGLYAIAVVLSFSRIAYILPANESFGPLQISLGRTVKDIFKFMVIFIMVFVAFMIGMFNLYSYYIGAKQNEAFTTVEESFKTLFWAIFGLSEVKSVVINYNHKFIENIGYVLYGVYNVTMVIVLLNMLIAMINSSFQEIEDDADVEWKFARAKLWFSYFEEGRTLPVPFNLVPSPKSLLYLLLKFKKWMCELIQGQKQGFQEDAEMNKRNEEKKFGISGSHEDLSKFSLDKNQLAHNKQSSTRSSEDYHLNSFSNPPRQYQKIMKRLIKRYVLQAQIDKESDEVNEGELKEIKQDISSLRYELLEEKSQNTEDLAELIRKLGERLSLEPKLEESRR

The target is the same in assay [10]. Briefly: TRPC6 opening by TRPC4 activator hits – cell-based, HEK293, membrane potential dye, duplicate, selectivity assay for TRPC4 activator project, confirmation (AID 434950;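 active = membrane potential signal rise above negative control mean plus 3 SD in both duplicates, also active in the earlier TRPC4 screen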;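 for activation: 0% = buffer only wells and 100% = acetylcholine maximal-effect wells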). To be noted: HEK293 TRPC6, membrane potential fluorescence, at 10 µM; activation: stronger effect = higher value; outcome: activation.
The target is the same in assay [11]. Briefly: positive modulators of mouse TRPC6 channel – HEK293 cells, membrane potential dye, duplicate, selectivity assay for TRPC4 potentiator project, confirmation (AID 434952;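 active = compound raising the membrane signal above positive-control mean plus 3 SD in both repeats, and a primary screen hit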). To be noted: HEK293 TRPC6, membrane potential dye fluorescence, at 10 µM, maximal acetylcholine added after compound; stronger effect = higher value.
Assay [12] addresses Short transient receptor potential channel 4 (Mus musculus) (UniProt Q9QUQ5). Nature of the assay: calcium flux activators in TRPC4/5HT1a cells, counter-screen for TRPC4 activator project, cell-based, second counter screen, HEK293 TRPC4/5HT1a, Fluo-4 (AID 434977;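 active = calcium signal rise above buffer-control mean plus 5 SD in both duplicates, and also a hit in the primary screen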;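 for activation: plate controls were assay buffer for no effect and maximal serotonin response for full effect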). The conditions noted are these: Fluo-4 calcium flux, at 10 µM; stronger effect = higher value.
Assay [13] in a line: serotonin-gated TRPC4 signal block – cell-based, second counter screen, HEK293 TRPC4/5HT1a, Fluo-4, counter-screen for TRPC4 inhibitor project, confirmation (AID 434978;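 active = primary screen active whose calcium signal fell more than 3 SD beyond the full-serotonin control mean in both duplicate plates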;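 note: serotonin given first at submaximal then at maximal dose after compound preincubation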). To be noted: Fluo-4 calcium flux, at 10 µM, serotonin added to trigger calcium flux; stronger effect = higher value. Background: The purpose of a counterscreen is to sort out artefacts and off-target activity.
In assay [14] the test system is TRPC4 (mouse), co-expressed with 5HT1a in HEK293. Nature of the assay: enhancement of serotonin-evoked TRPC4 response – cell-based, second counter screen, HEK293 TRPC4/5HT1a, Fluo-4, counter-screen for TRPC4 potentiator project, confirmation (AID 434979;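 active = signal rise over 3 SD above mean of control wells given weak agonist, in both repeats and first screen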). The conditions noted are these: Fluo-4 calcium flux, at 10 µM, serotonin added at its EC20 dose; stronger effect = higher value.

Assay [15] is described as follows: nonspecific calcium rise without TRPC4 – cell-based, HEK293 mu-opioid receptor line, counter-screen for TRPC4 activator project, confirmation (AID 449723;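 active = hit in primary screen, with calcium signal over 5 SD above buffer well mean in both duplicates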;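 note: counter screen cells carry the mu-opioid receptor alone and lack TRPC4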). The conditions noted are these: HEK293 mu-opioid cells, Fluo-4 calcium fluorescence, at 10 µM; stronger effect = higher value.
Assay [16] can be described thus: nonspecific potentiation of DAMGO calcium response – cell-based, HEK293 mu-opioid receptor line, counter-screen for TRPC4 allosteric potentiator project, confirmation (AID 449724;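 active = calcium signal rise more than 3 SD above the low-dose agonist control mean, in both duplicate plates and the primary screen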;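 note: HEK293 cells carrying mu-opioid receptor only with no TRPC4 channel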). The conditions noted are these: HEK293 mu-opioid receptor cells, Fluo-4 calcium flux, at 10 µM, compound added before EC20 DAMGO stimulus; stronger effect = higher value.
Assay [17] is described as follows: nonspecific flux increase, KCNQ1-free cells – parental CHO cells, counter-screen for KCNQ1 potentiator project (AID 493006;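 active = duplicate-averaged activation above buffer control mean plus 5 SD of those controls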;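 note: fluorescence ratio of max minus min over baseline after K+ and Tl+ depolarization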). To be noted: parental CHO-K1 cells, FluxOR thallium flux, at 10 µM; stronger effect = higher value.
The target in assay [18] is Potassium voltage-gated channel subfamily KQT member 1 (Homo sapiens) (UniProt P51787). Nature of the assay: enhancement of KCNQ1 channel thallium flux – FluxOR thallium flux, CHO cells, duplicates, confirmation (AID 493007;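 active = potentiation averaged over duplicate wells exceeding buffer-only control mean by more than 3 SD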;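 note: 0% = buffer-only wells and 100% = R-L3 activator control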). The conditions noted are these: KCNQ1 cell line, FluxOR thallium flux fluorescence, at 10 µM; stronger effect = higher value, % of reference activator effect, buffer zero.
Sequence of Potassium voltage-gated channel subfamily KQT member 1 (Homo sapiens) (P51787 whole entry, looked up): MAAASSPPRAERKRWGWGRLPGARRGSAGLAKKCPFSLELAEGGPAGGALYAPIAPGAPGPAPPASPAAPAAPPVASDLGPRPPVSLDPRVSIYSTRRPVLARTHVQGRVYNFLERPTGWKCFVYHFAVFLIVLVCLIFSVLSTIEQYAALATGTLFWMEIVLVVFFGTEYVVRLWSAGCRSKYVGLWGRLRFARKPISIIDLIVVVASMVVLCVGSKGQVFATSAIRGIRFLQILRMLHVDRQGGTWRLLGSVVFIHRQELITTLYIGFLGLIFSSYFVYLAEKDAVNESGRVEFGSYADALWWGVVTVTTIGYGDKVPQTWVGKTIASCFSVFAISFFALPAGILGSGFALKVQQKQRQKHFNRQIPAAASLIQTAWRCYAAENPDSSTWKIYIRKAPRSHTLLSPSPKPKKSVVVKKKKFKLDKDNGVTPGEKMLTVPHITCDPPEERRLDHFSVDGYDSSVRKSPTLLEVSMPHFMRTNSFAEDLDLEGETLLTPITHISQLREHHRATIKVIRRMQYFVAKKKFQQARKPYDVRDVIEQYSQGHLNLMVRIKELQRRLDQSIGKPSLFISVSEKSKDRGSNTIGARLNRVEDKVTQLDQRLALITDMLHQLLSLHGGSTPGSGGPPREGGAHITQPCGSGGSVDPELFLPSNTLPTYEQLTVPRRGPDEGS

The target of assay [19] is Potassium voltage-gated channel subfamily KQT member 2 (Rattus norvegicus) (UniProt O88943). Briefly: KCNQ2 thallium flux enhancement – KCNQ2-CHO-K1 cells, selectivity assay for KCNQ1 potentiator project (AID 493009;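 active = mean duplicate potentiation above the buffer control mean plus 5 SD of buffer wells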;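 note: assay conditions were tuned for KCNQ1 rather than KCNQ2 modulators; signal is max minus min fluorescence divided by baseline after thallium stimulus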). To be noted: FluxOR thallium flux fluorescence, at 10 µM; stronger effect = higher value, scaled: buffer 0, activator control 100.
Sequence of Potassium voltage-gated channel subfamily KQT member 2 (Rattus norvegicus) (O88943 whole entry, looked up): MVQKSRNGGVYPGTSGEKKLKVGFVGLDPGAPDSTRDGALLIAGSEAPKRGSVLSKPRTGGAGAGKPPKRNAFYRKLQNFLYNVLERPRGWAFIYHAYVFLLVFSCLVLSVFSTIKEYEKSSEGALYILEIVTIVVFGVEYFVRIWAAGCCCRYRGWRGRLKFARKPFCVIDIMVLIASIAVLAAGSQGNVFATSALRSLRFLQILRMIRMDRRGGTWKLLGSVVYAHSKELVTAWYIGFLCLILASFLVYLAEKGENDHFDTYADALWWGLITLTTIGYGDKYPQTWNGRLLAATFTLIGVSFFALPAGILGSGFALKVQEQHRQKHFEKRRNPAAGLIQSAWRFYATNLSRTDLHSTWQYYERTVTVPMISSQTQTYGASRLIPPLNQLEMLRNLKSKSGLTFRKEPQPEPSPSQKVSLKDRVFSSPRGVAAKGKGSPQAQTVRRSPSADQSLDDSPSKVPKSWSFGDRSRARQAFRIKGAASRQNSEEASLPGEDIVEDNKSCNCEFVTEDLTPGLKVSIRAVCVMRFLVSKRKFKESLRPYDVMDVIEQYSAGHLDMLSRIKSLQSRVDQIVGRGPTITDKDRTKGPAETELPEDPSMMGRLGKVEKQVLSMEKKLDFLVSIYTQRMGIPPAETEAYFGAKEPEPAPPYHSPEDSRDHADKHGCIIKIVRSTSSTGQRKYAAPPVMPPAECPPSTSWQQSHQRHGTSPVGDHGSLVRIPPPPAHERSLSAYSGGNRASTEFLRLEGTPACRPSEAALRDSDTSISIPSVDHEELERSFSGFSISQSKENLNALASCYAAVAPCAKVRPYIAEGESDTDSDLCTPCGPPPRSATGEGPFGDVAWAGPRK
For assay [20], the target named is Potassium voltage-gated channel subfamily KQT member 1 (Homo sapiens) (UniProt P51787). Briefly: KCNQ1 activators by electrophysiology – IonWorks patch clamp, KCNQ1-CHO cells, orthogonal assay for KCNQ1 potentiator project, confirmation (AID 493184;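 active = current rise at least 3 SD above the untreated control mean in each of two repeat wells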). The conditions noted are these: automated patch clamp current, at 10 µM; stronger effect = higher value. For orientation: Patch clamp records ionic current or voltage across a cell membrane.

For part of these data: Results with a measured potency or affinity are listed apart. The source made the active and inactive calls.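 Rule for the calls, unless noted: active = primary screen inhibitor hit that blocks the TRPC4 channel at some tested dose, yielding a dose curve; inactive = the rest.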

Regarding `Cc1ccc(C(=O)NNC(=S)NC(=O)c2ccccc2)cc1`, the activation is 239% (active) in assay [1]; 27% (active) in assay [10]; 133% (active) in assay [12]; 77.1% (active) in assay [15]; 188% (active) in [17]. In addition, the result in assay [2], in assay [3], in assay [4], in [5], in assay [6] and in [7] was inactive. Further, the result in assay [8], in assay [9], in assay [11], in assay [13], in assay [14] and in assay [16] was inactive. In addition, the outcome in assay [20] was inactive. Besides, the results for the potentiation in assay [18] and in assay [19] were 156% (active) and 300% (active), respectively.
For `CN(C)C(CNC(=O)C1CC(=O)N(Cc2ccccc2)C1)c1ccccc1` (stereo not drawn), the activation in assay [1] was 90% (active). Moreover, the result in assay [2], in [3], in assay [4], in assay [5], in [6] and in assay [7] was inactive. The result in assay [8], in assay [9], in assay [10], in assay [11], in [12] and in [13] was inactive. In addition, the result in assay [14], in assay [15] and in [16] was inactive.
Consider `O=C(N/N=C/c1cc([N+](=O)[O-])cc(Br)c1O)C12CC3CCC(CC(C3)C1)C2`, for which the activation in assay [1] is 82% (active); in assay [10] it was 28.5% (active); in [12], 68.6% (active); in [15], 33.8% (active); in assay [17] it was 158% (active). For the same compound, the outcome in assay [2], in [3], in assay [4], in [5], in assay [6] and in assay [7] was inactive. In addition, the outcome in [8], in assay [9], in assay [11], in assay [13], in assay [14] and in assay [16] was inactive. In addition, the result in [20] was inactive. Further, the potentiation in assay [18] is 43.5% (active); in [19] it was 163% (active).
Regarding `Cc1nc(NCC(c2ccccc2)N(C)C)c2c(C)c(C)sc2n1` (stereo not drawn), the results for the activation in assay [1], in assay [2] and in [12] were 204% (active), 78% (active) and 27.8% (active), respectively. In addition, the outcome in assay [3], in assay [4], in assay [5], in [6], in assay [7] and in assay [8] was inactive. Moreover, the compound was called inactive in assay [9], in [10], in [11], in [13], in assay [14] and in [15]. Also, in assay [16], the outcome was inactive.
In the case of `COc1ccc(C(CNC(=O)c2cc(SC)ccc2Cl)N(C)C)cc1` (stereo not drawn), the activation is 103% (active) in assay [1], 77% (active) in assay [2] and 65% (active) in [10]. The outcome in assay [3], in assay [4], in [5], in assay [6], in [7] and in [8] was inactive. Also, the compound was classed as inactive in [9], in assay [11], in assay [12], in [13], in assay [14] and in assay [15]. Also, the outcome in [16] was inactive.
For `O=c1c2cc(Br)ccc2nc(-c2cccc(C(F)(F)F)c2)n1O`, the activation in assay [1] was 449% (active); in assay [12], 111% (active); in assay [15], 60.8% (active); in assay [17], 808% (active). The result in assay [2], in [3], in assay [4], in assay [5], in assay [6] and in assay [7] was inactive. The result in [8], in [9], in assay [10], in assay [11], in [13] and in [14] was inactive. The result in [16] and in [20] was inactive. For the same compound, the results for the potentiation in [18] and in assay [19] were 372% (active) and 766% (active), respectively.

For the origin of these results see PubChem BioAssay.
